# Measured values as given in the antibiotic and cytotoxicity screens of Wong et al. (2023).
# Out of some 39,000 compounds screened, about 3,300 (8.5%) were called active. For the sample, actives were picked, then their nearest neighbours and some compounds at random.
# System: HepG2
# Test: cytotoxicity call (relative viability < 0.9)
# Details: 10 µM
row,SMILES,cytotoxicity call
1,CCCC(=O)N(CCc1c[nH]c2ccccc12)[C@@H]1CC(C(=O)NCCO)=C[C@H](Oc2c(I)cc(CO)cc2OC)[C@H]1O,inactive
2,CCCCC(=O)c1ccc(O)cc1,inactive
3,C[C@H](CO)N1C[C@H](C)[C@H](CN(C)Cc2ccc(Cl)c(Cl)c2)Oc2c(NC(=O)Nc3ccc(F)cc3)cccc2C1=O,inactive
4,C[C@@H]1CN([C@H](C)CO)S(=O)(=O)c2ccc(-c3cccc(F)c3)cc2O[C@H]1CN(C)S(C)(=O)=O,inactive
5,O=C(C[C@@H]1C[C@H]2c3cc(NC(=O)Nc4ccc(C(F)(F)F)cc4)ccc3O[C@H]2[C@@H](CO)O1)NC1CCCCC1,inactive
6,C[C@@H]1CCCCO[C@H](CN(C)Cc2ccc(Cl)c(Cl)c2)[C@@H](C)CN([C@@H](C)CO)C(=O)c2cc(NS(=O)(=O)c3ccc(Cl)cc3)ccc2O1,active
7,CCNC1CC(N)C(OC2OC(CN)=CCC2N)C(O)C1OC1OCC(C)(O)C(NC)C1O.O=S(=O)(O)O.O=S(=O)(O)O (stereo not drawn),inactive
8,C[C@@H]1CN([C@@H](C)CO)C(=O)Cc2cc(NC(=O)Nc3ccc(C(F)(F)F)cc3)ccc2O[C@H]1CN(C)C(=O)Nc1cccc2ccccc12,inactive
9,C[C@@H]1CN([C@H](C)CO)C(=O)c2c(c3ccccc3n2C)-c2ccccc2CO[C@H]1CN(C)C(=O)Nc1cccc(F)c1,inactive
10,COc1ccc(S(=O)(=O)Nc2ccc3c(c2)C(=O)N([C@@H](C)CO)C[C@@H](C)[C@@H](CN(C)CC2CCCCC2)OCCCC[C@@H](C)O3)cc1,active
11,O=C(N[C@H](c1ccc(F)cc1)c1ccc2ccccc2n1)C1CCN(Cc2ccc(Oc3ccccc3)cc2)CC1,active
12,COc1ccc(NC(=O)N(C)C[C@@H]2Oc3ncc(-c4cccc(C(F)(F)F)c4)cc3C(=O)N([C@H](C)CO)C[C@@H]2C)cc1,inactive
13,C[C@@H]1CN([C@@H](C)CO)C(=O)Cc2cc(NC(=O)Cn3cnnn3)ccc2O[C@@H]1CN(C)S(=O)(=O)c1ccc(F)cc1,inactive
14,C[C@@H]1CCCCO[C@H](CN(C)S(=O)(=O)c2ccccc2)[C@H](C)CN([C@@H](C)CO)C(=O)c2cc(NC(=O)CCC(F)(F)F)ccc2O1,inactive
15,COC(=O)C1(C)CCCC2(C)c3ccc(O)c(C(C)C)c3CCC12 (stereo not drawn),active
16,O=C(C[C@H]1C[C@@H]2c3cc(NC(=O)c4ccc5c(c4)OCO5)ccc3O[C@@H]2[C@H](CO)O1)NCC(F)(F)F,inactive
17,O=C(CN1CCOCC1)N[C@@H]1CC[C@H](CCNC(=O)Nc2cc(F)ccc2F)O[C@H]1CO,inactive
18,CC(C)NC(=O)Nc1ccc2c(c1)CC(=O)N([C@H](C)CO)C[C@H](C)[C@H](CN(C)Cc1ccc(-c3ccccc3)cc1)O2,inactive
19,C[C@H]1CN([C@@H](C)CO)C(=O)c2cc(NC(=O)Cc3ccccc3)ccc2O[C@H]1CN(C)S(=O)(=O)c1cccs1,inactive
20,CC(C)NC(=O)Nc1cccc2c1O[C@H](CN(C)S(=O)(=O)c1ccc(Cl)cc1)[C@@H](C)CN([C@@H](C)CO)C2=O,inactive
21,C[C@H](CO)N1C[C@H](C)[C@@H](CN(C)Cc2ccc(Oc3ccccc3)cc2)Oc2ncc(-c3ccncc3)cc2C1=O,inactive
22,C[C@@H]1CCCCO[C@@H](CN(C)Cc2ccncc2)[C@H](C)CN([C@@H](C)CO)C(=O)c2cc(NC(=O)CCCCCC(=O)Nc3ccccc3N)ccc2O1,inactive

row,SMILES,cytotoxicity call
1,C[C@@H]1CN([C@@H](C)CO)C(=O)Cc2cc(NC(=O)Nc3ccc(F)cc3)ccc2O[C@H]1CN(C)Cc1ccc(C(F)(F)F)cc1,active
2,C[C@H](CO)N1C[C@H](C)[C@H](CN(C)C(=O)Nc2ccccc2)Oc2c(NC(=O)c3ccc(-c4nccs4)cc3)cccc2C1=O,inactive
3,CON=C(C(=O)NC1C(=O)N2C(C(=O)[O-])=C(CSc3nc(=O)c([O-])nn3C)CSC12)c1csc(N)n1.O.O.O.[Na+].[Na+] (stereo not drawn),inactive
4,Cc1noc(C)c1NC(=O)Nc1ccc2c(c1)C(=O)N([C@@H](C)CO)C[C@H](C)[C@@H](CN(C)C(=O)Nc1ccc(F)cc1)OCCCC[C@@H](C)O2,inactive
5,C[C@H]1CN([C@@H](C)CO)C(=O)Cc2cc(NS(C)(=O)=O)ccc2O[C@H]1CN(C)Cc1ccc(C(=O)O)cc1,inactive
6,CC(C)NC(=O)N(C)C[C@H]1OCCCC[C@@H](C)Oc2ccc(NC(=O)Nc3ccc(F)cc3)cc2C(=O)N([C@@H](C)CO)C[C@H]1C,inactive
7,O=C(C[C@@H]1C/C=C/C[C@H](Cc2ccccc2)C(=O)N[C@H](c2ccccc2)COC1=O)NCc1ccc(Cl)cc1,active
8,C[C@@H]1CCCCO[C@@H](CN(C)C(=O)Nc2cccc3ccccc23)[C@@H](C)CN([C@@H](C)CO)C(=O)c2cc(N(C)C)ccc2O1,inactive
9,Cc1ccc(S(=O)(=O)N(C)C[C@H]2Oc3ccc(NS(C)(=O)=O)cc3CC(=O)N([C@H](C)CO)C[C@@H]2C)cc1,inactive
10,C[C@@H]1CN([C@@H](C)CO)C(=O)Cc2cc(NC(=O)Cc3ccccc3)ccc2O[C@@H]1CN(C)Cc1ccc(Cl)c(Cl)c1,active
11,CN1CCN(C(=O)C[C@H]2CC[C@H]3[C@@H](COc4ccc(NC(=O)C5CCOCC5)cc4C(=O)N3C)O2)CC1,inactive
12,CCOC(=O)[C@@H]1C(Cc2ccccc2)=CN(CCc2ccc(OC)c(OC)c2)C(=O)N1c1ccc(OC)cc1,inactive
13,C[C@@H]1CCCCO[C@H](CN(C)Cc2ccncc2)[C@H](C)CN([C@@H](C)CO)C(=O)c2cc(NC(=O)NC3CCCCC3)ccc2O1,active
14,Cl.N#Cc1ccc2[nH]cc(CCCCN3CCN(c4ccc5oc(C(N)=O)cc5c4)CC3)c2c1,active
15,C[C@@H]1CN([C@@H](C)CO)C(=O)c2cccc(NC(=O)c3ccncc3)c2O[C@@H]1CN(C)S(=O)(=O)c1cccs1,active
16,C[C@H]1CN([C@@H](C)CO)C(=O)c2cc(NC(=O)Nc3ccc(C(F)(F)F)cc3)ccc2O[C@H]1CN(C)Cc1ccc(C(=O)Nc2ccccc2N)cc1,inactive
17,COc1ccc(S(=O)(=O)N(C)C[C@@H]2OCCCC[C@H](C)Oc3ccc(NC(=O)Nc4c(C)noc4C)cc3C(=O)N([C@@H](C)CO)C[C@@H]2C)cc1,inactive
18,CC(C)NC(=O)N(C)C[C@H]1Oc2ccc(NC(=O)C3CCCCC3)cc2C(=O)N([C@@H](C)CO)C[C@@H]1C,inactive
19,Cc1ccc(S(=O)(=O)N(C)C[C@H]2OCCCC[C@H](C)Oc3ccc(NC(=O)Nc4ccc(C(F)(F)F)cc4)cc3C(=O)N([C@@H](C)CO)C[C@@H]2C)cc1,inactive
20,Cc1ccc(S(=O)(=O)N(C)C[C@@H]2OCCCC[C@@H](C)Oc3ccc(NS(=O)(=O)c4ccc(Cl)cc4)cc3C(=O)N([C@H](C)CO)C[C@H]2C)cc1,inactive
21,CCC(=O)c1ccc(Cl)s1,inactive
22,COc1ccc(NC(=O)Nc2ccc3c(c2)C(=O)N([C@H](C)CO)C[C@H](C)[C@H](CN(C)Cc2ccccc2)OCCCC[C@@H](C)O3)cc1,inactive

row,SMILES,cytotoxicity call
1,O=c1ccc(=O)n(CCO)[nH]1,inactive
2,ON/C=N\c1nonc1-c1cccnc1,inactive
3,CCCC#Cc1ccc2c(c1)O[C@H](CN(C)S(=O)(=O)c1cccc(OC)c1)[C@H](C)CN([C@H](C)CO)S2(=O)=O,inactive
4,COc1ccc(CN(C)C[C@@H]2OCCCC[C@H](C)Oc3ccc(NC(=O)Nc4ccc5c(c4)OCO5)cc3C(=O)N([C@H](C)CO)C[C@H]2C)cc1,inactive
5,C[C@@H]1CCCCO[C@H](CN(C)CC2CCCCC2)[C@@H](C)CN([C@H](C)CO)C(=O)c2cc(NC(=O)Nc3cccc4ccccc34)ccc2O1,active
6,C[C@@H]1CN([C@H](C)CO)C(=O)c2cccc(NS(=O)(=O)c3cn(C)cn3)c2O[C@H]1CN(C)CC1CC1,inactive
7,C[C@@H]1CN([C@@H](C)CO)C(=O)Cc2cc(NC(=O)CCN3CCOCC3)ccc2O[C@@H]1CN(C)C(=O)NC1CCCCC1,inactive
8,C[C@H]1CN([C@@H](C)CO)C(=O)Cc2cc(NS(=O)(=O)c3ccc(Cl)cc3)ccc2O[C@@H]1CN(C)Cc1ccc(Cl)c(Cl)c1,inactive
9,COc1ccc(S(=O)(=O)N(C)C[C@@H]2OCCCC[C@H](C)Oc3ccc(NC(=O)Nc4ccc(C(F)(F)F)cc4)cc3C(=O)N([C@@H](C)CO)C[C@H]2C)cc1,inactive
10,Cc1ccc(S(=O)(=O)Nc2ccc3c(c2)C(=O)N([C@H](C)CO)C[C@@H](C)[C@@H](CN(C)Cc2ccc4c(c2)OCO4)OCCCC[C@@H](C)O3)cc1,active
11,C[C@@H]1CCCCO[C@@H](CN(C)S(C)(=O)=O)[C@H](C)CN([C@@H](C)CO)C(=O)c2cc(NS(C)(=O)=O)ccc2O1,inactive
12,C[C@@H]1CN([C@H](C)CO)S(=O)(=O)c2ccc(C#Cc3cccnc3)cc2O[C@H]1CN(C)C(=O)CN(C)C,inactive
13,CCc1cccc(C)c1NC(C)=O,inactive
14,C[C@H]1CN([C@@H](C)CO)C(=O)c2cc(NC(=O)Nc3ccc(C(F)(F)F)cc3)ccc2O[C@H]1CN(C)C(=O)NC1CCCCC1,inactive
15,COc1ccc([Si](C)(C)[C@H]2[C@H](CC(=O)N(CCO)Cc3ccccc3)O[C@@]3(C(=O)N(Cc4ccc(N5C(=O)c6cccc7cccc5c67)cc4)c4ccccc43)[C@@H]2C)cc1,active
16,CCc1c(C)[nH]c2ncnn2c1=O,inactive
17,O=C1c2ccccc2[C@](Cc2ccccc2I)(C(=O)O)[C@H](c2ccc(CO)cc2)N1C1CCCCC1,inactive
18,COc1ccc(NC(=O)N(C)C[C@@H]2Oc3c(NC(=O)CCCCCC(=O)Nc4ccccc4N)cccc3C(=O)N([C@@H](C)CO)C[C@H]2C)cc1,inactive
19,OC[C@@H]1CC[C@@H]2O[C@H](CCc3ccc(C#Cc4ccccc4)cc3)[C@H](n3cc(-c4ccccc4)nn3)C[C@@H]2O1,inactive
20,Cc1ccc(S(=O)(=O)N(C)C[C@H]2Oc3ccc(NC(=O)CCN4CCOCC4)cc3CC(=O)N([C@H](C)CO)C[C@@H]2C)cc1,inactive
21,C[C@@H]1CCCCO[C@H](CN(C)CC2CC2)[C@@H](C)CN([C@H](C)CO)C(=O)c2cc(NC(=O)Nc3ccc4c(c3)OCO4)ccc2O1,inactive
